# Test results published in paper PMC4336329 (PLoS ONE, 2015).
# The whole screen tested about 310,000 compounds, of which about 14,000 (4.5%) showed an effect of 50% or more. Effects have a minus sign here. This excerpt belongs to a sample that is enriched for strong results.
# Target: human ether-à-go-go-related gene (hERG) potassium channel (human, UniProt Q12809)
# Assay: primary screen, population patch clamp on CHO cells stably expressing hERG; higher = less effect of the substance
# 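Also: peak tail current of the secondary pulse compared with the same well before compound.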
# human ether-à-go-go-related gene (hERG) potassium channel, sequence (Q12809 whole entry, looked up): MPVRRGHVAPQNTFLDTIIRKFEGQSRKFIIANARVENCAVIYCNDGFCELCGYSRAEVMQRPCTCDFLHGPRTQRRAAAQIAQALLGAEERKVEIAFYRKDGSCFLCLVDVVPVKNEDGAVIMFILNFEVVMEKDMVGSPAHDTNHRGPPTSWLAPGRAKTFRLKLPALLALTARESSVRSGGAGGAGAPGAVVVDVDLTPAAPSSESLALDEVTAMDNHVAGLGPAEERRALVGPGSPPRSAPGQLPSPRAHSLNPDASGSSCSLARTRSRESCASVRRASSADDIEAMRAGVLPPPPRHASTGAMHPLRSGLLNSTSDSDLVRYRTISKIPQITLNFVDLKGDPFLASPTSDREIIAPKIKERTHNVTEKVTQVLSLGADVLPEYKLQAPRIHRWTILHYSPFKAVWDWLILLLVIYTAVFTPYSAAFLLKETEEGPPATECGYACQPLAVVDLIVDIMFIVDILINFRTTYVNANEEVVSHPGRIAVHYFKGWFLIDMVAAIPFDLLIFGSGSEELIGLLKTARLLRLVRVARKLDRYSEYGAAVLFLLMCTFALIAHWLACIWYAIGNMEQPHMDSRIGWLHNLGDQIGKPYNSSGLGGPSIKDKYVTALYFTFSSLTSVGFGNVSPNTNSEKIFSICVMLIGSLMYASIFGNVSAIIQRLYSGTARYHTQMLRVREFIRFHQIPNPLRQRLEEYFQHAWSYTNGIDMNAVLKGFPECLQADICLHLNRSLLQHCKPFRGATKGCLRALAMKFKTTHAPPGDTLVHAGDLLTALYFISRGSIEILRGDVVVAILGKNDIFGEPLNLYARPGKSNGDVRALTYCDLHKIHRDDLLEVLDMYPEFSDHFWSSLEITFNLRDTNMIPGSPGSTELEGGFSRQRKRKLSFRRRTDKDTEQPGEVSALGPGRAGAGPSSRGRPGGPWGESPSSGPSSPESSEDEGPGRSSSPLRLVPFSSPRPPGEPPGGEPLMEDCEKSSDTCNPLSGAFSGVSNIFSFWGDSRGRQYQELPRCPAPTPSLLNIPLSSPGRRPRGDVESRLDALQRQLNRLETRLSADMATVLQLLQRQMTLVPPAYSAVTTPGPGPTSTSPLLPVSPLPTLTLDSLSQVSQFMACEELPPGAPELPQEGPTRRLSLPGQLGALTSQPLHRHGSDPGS
row,Structure (SMILES),"hERG current change (%, negative = inhibition) at 10uM [%]"
1,COc1ccc2nc(NCCCNC(=O)c3cc(OC)c(OC)c(OC)c3)c(C#N)cc2c1,-11
2,CCN(CC)CCCN(C(=O)c1ccco1)c1nc(-c2ccc(C)cc2)cs1.Cl,-84.1
3,O=C(Nc1ccc(Cl)c(Cl)c1)N1CCCCCC1,2.82
4,CSc1ccccc1NC(=O)CN(C)C(=O)CCc1c[nH]c2ccccc12,0.0989
5,Cc1ccc(S(=O)(=O)c2nc(NCCCn3ccnc3)sc2Cl)cc1,-78.6
6,CN(C)CCCN(C(=O)c1ccc(S(=O)(=O)N(C)C2CCCCC2)cc1)c1nc2ccc(F)cc2s1.Cl,-71.9
7,CCc1ccc(NC(=O)CCS(=O)(=O)c2ccc(Cl)cc2)cc1,6.96
8,CN(C)CCCN(Cc1ccccc1)C(=S)Nc1ccc(SC(F)F)cc1,-75.1
9,C=CCn1c2ccccc2c(=O)c2cc(C#Cc3ccccn3)ccc21,-0.113
10,O=[N+]([O-])c1ccc(S(=O)(=O)N2CCN=C2SCc2cccnc2)cc1,-68.1
11,CN(C)Cc1cc2ccccc2c2c1COC2,-0.493
12,O=C(c1ccco1)N1CCN(S(=O)(=O)c2cc(Cl)ccc2Cl)CC1,-21.5
13,O=C(CNS(=O)(=O)c1ccccc1)NCC(=O)OCc1ccccc1F,13.7
14,CC(C)CN(C(=O)COC(=O)c1ccc([N+](=O)[O-])o1)C1CCS(=O)(=O)C1 (centres unmarked),-31.8
15,CCCCCN(C(=O)CCC(=O)OC(C)C(=O)NC1CCCCC1)c1c(N)n(CCCC)c(=O)[nH]c1=O (centres unmarked),16.1
16,Cc1ccccc1OCC(O)CN1CCN(c2ccc(Cl)cc2)CC1 (centres unmarked),-66.3
17,CCCn1c(NC(=O)c2ccc(C)cc2)nc2ccccc21,-22.8
18,CCOC(=O)c1sc2nc(SCC#N)n(CC3CCCO3)c(=O)c2c1C (centres unmarked),-13.5
19,CCOC(=O)N1CCN(c2cc(N3CCOCC3)c(F)cc2[N+](=O)[O-])CC1,-18.2

row,Structure (SMILES),"hERG current change (%, negative = inhibition) at 10uM [%]"
1,COc1ccc(C(=O)NCCCSC)cc1OC1CCN(C(C)C)CC1,-11.8
2,COc1ccc(C(CNC(=O)c2ccco2)N2CCCC2)cc1 (centres unmarked),-7.05
3,Cc1cc(C(=O)N2CCOCC2)ccc1[N+](=O)[O-],9.19
4,COCCNC(=O)CN(C(=O)CCC(=O)Nc1ccccn1)c1ccc(F)c(Cl)c1,4.59
5,COc1cc(NC(=O)CN(C)S(=O)(=O)c2ccc(-c3ccc(=O)[nH]n3)s2)cc(OC)c1,-5.53
6,N/C(=N\OC(=O)CCCOc1ccccc1)c1ccccc1,7.28
7,COc1cc(/C=N/NC(=O)CSc2n[nH]c(=O)[nH]c2=O)cc(OC)c1O,28.8
8,Cc1nnc2n1-c1ccc(Br)cc1C(c1ccccc1Cl)=NC2,-21.1
9,Clc1ccc2c(NCc3ccccc3)ccnc2c1,-45.5
10,Cc1ccc(-c2nnc3ccc(SCC(=O)N4CCCc5ccccc54)nn23)cc1,-12.5
11,Cc1cccc(-c2noc(CNC(=O)COc3ccccc3C)n2)c1,-1.88
12,Cc1nn(-c2ccc(F)cc2)c(C)c1CN1CCN(CCC(C)C)C(CCO)C1 (centres unmarked),-36.3
13,CCOC(=O)C1CCN(CC(C)(C)NS(=O)(=O)c2ccccc2)CC1,11.5
14,O=C(c1ccccc1)N1CCN(c2ncnc3c(-c4ccccc4)nsc23)CC1,6.38
15,Cc1cc(C)cc(C(=O)OCC(=O)Nc2ncccn2)c1,-0.75
16,COc1cccc(Nc2c([N+](=O)[O-])cncc2[N+](=O)[O-])c1,-2.64
17,C(=N\Nc1nncc2ccccc12)/c1ccccc1,1.52
18,CCOC(=O)C1(CC2CCCCO2)CCN(S(=O)(=O)c2ccccc2)CC1 (centres unmarked),9.64
19,Cc1ccc2cc(C)c3nnc(SCC(=O)c4cccs4)n3c2c1C,-23.1

row,Structure (SMILES),"hERG current change (%, negative = inhibition) at 10uM [%]"
1,COCC(C)OC(=O)c1c(N)n(CCCN2CCOCC2)c2nc3ccccc3nc12 (centres unmarked),-9.69
2,O=C(N/N=C/c1ccc([N+](=O)[O-])cc1)c1cccnc1,0.658
3,Cl.O=[N+]([O-])c1ccc(OCC(O)CNC2CCCC2)cc1 (centres unmarked),-76.2
4,CCOC(=O)c1[nH]c2ccc(OC)cc2c1NC(=O)c1nonc1C,6.27
5,CCOC(=O)C1CCCN(c2c(N3CCN(c4ccccn4)CC3)c(=O)c2=O)C1 (centres unmarked),-55.5
6,COCCn1c(=O)c2c(nc3n2CCCN3CCc2ccccc2)n(C)c1=O,-31.2
7,CCN(CC)c1ccc(NC(=O)CN2CCN(c3ccccn3)CC2)cc1,-2.86
8,CCCC(=O)N(c1ccc(C(=O)O)cc1)c1nc(-c2ccccc2)c(C)s1,14.2
9,COC(=O)c1ccccc1NC(=O)c1cc2n(n1)C(C(F)F)CC(C(F)F)N2 (centres unmarked),14
10,COc1cc(OC)cc(-n2nnnc2SCC(=O)N2CCCC2)c1,-30.2
11,COCCCn1c(SCC(=O)Nc2nnc(C)s2)nnc1-c1ccoc1C,4.33
12,O=C(Nc1cccc(S(=O)(=O)N2CCCCC2)c1)C1CC1,-10.6
13,O=C(Nc1ccn(-c2ccccc2)n1)c1ccccc1Br,-66
14,Cc1cccc(C)c1NC(=O)CCCSc1nnc(-c2ccc(Cl)cc2)n1-c1ccccc1,-3.49
15,C#CCOC(=O)C[N+](C)(C)C/C=C/c1ccccc1.[Cl-],10.4
16,CN(C)CCC(O)c1ccccc1 (centres unmarked),9.45
17,Cc1ccc2sc(N3CCN(CCNC(=O)c4ccco4)CC3)nc2c1C.Cl,-58.2
18,COc1ccc(CCC(=O)Nc2ccc(N3CCOCC3)cc2)cc1,-12.9
